Compounds without any hit were thinned out: in the full panel of roughly 79,000, 15% have a hit. No stated cut-off is given here; in the data, active means growth inhibition above about 70%; inactive means the rest. Where a SMILES comes first, the peptide text is derived from it. [ ]: non-standard residue; d: D form. The star is where a group is joined. Nle = CCCC[CH](N)C(=O)O; Cbz = O=C(OCc1ccccc1)*; OBn = c1ccc(CO*)cc1
Columns and labels:
[1] = NCI Yeast Anticancer Drug Screen. Data for the rad50 strain (AID 155);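 further: 0% = growth of vehicle-only cultures of the same strain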; details: S. cerevisiae rad50 strain growth inhibition; at 50.0 µM; hits give high values
In short: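 DNA repair mutant yeast, compound exposure, growth read-out; inhibition is taken relative to vehicle.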

[2] = NCI Yeast Anticancer Drug Screen. Data for the mec2-1 strain (AID 157); details: S. cerevisiae mec2-1 strain, at 50.0 µM, hits give high values
In short: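 Using mec2-1 yeast: add compound, measure growth, express inhibition versus vehicle-treated cultures.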

[3] = NCI Yeast Anticancer Drug Screen. Data for the sgs1 mgt1 strain (AID 161);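 further: 0% = growth of cultures given vehicle only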; details: S. cerevisiae sgs1 mgt1 strain, at 50.0 µM, hits give high values
In short: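 This yeast growth screen uses a strain with defined DNA-repair lesions; compound-treated growth is compared with vehicle-treated growth.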

[4] = NCI Yeast Anticancer Drug Screen. Data for the cln2 rad14 strain (AID 165);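 further: 0% = growth equal to vehicle treated cultures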; details: S. cerevisiae cln2 rad14 strain, at 50.0 µM, hits give high values
In short: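 Yeast strain cln2 rad14, bearing defects in cell cycle control and DNA repair, serves as the test system; values reflect growth inhibition compared with vehicle.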

[5] = NCI Yeast Anticancer Drug Screen. Data for the bub3 strain (AID 167); details: S. cerevisiae bub3 mutant strain, at 50.0 µM, hits give high values
In short: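 In this screen, a yeast mutant lacking normal mitotic checkpoint function is challenged with compound. Relative growth versus vehicle gives the inhibition value.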

[6] = NCI Yeast Anticancer Drug Screen. Data for the mlh1 rad18 strain (AID 175); details: S. cerevisiae mlh1 rad18 strain growth inhibition; at 50.0 µM; hits give high values
In short: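 Steps: expose repair-defective yeast to compound; measure growth; express inhibition against vehicle-treated controls.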

Measured: growth inhibition

C/C(=N/O)C1c2ccccc2Cc2ccccc21
inactive: [1] -11.5% | [2] -11.8% | [3] -24.4% | [4] -12.8% | [5] -1.8% | [6] -22.5%

CCCOS(=O)(=O)O
inactive: [1] -13.7% | [2] -15.1% | [3] 1.7% | [4] 7% | [5] 6.65% | [6] 15.2%

COc1cc(C2C(Cl)C(=O)N2n2cnc3ccccc3c2=O)ccc1O (stereo not given)
inactive: [1] -22.7% | [2] 3.3% | [3] -11.2% | [4] 12.8% | [5] -10.2% | [6] -11.8%

CCOC(=O)Cn1c(=O)n(C)c(=O)c2c1ncn2Cc1ccccc1
inactive: [1] 0.7% | [2] -31.2% | [3] -14.3% | [4] -4.25% | [5] 9.5% | [6] -14.4%

CC(C)OC(=O)CO
inactive: [1] 29.6% | [2] 3.55% | [3] 14.2% | [4] 12.2% | [5] 10.5% | [6] 13.2%

CC1CC[N+](C)([B-](F)(F)F)CC1 (stereo not given)
inactive: [1] 0.85% | [2] 1.85% | [3] 11.5% | [4] -31.1% | [5] 2.45% | [6] 11.1%

Cc1cc(Cc2ccc(NC(=O)N3CC3)c(C)c2)ccc1NC(=O)N1CC1
inactive: [1] -2.95% | [2] -8.25% | [3] -6.8% | [4] 0.25% | [5] 10.8% | [6] -18.9%

Cc1cccc(N=Cc2ccc(N(CCC#N)S(=O)(=O)c3ccccc3)cc2C)c1
inactive: [1] -34.5% | [2] -16.6% | [3] -54.9% | [4] -8.35% | [5] -10.9% | [6] -9.2%

CC1CC(=O)C2CC(Cl)CCC2(C)C1C (stereo not given)
inactive: [1] -18.1% | [2] -22.6% | [3] -4.6% | [4] -45.4% | [5] -27.4% | [6] -6.05%

[Cl][Ge]([Cl])([c]1ccccc1)[c]1ccccc1
inactive: [1] 29.1% | [2] 20.9% | [3] 29.1% | [4] 12.8% | [5] 43% | [6] 29.1%

CCCCCCCCCCCCCCCCCCNC(=O)N1CCCCC1C (stereo not given)
inactive: [1] 10.2% | [2] -3.9% | [3] -14.7% | [4] -24.1% | [5] -3.9% | [6] 14.3%

CCCCC(NC(=O)C1CCCN1C(=O)OCc1ccccc1)C(=O)OCc1ccccc1 (stereo not drawn) (Cbz-Pro-[Nle]-OBn; configuration not given here)
inactive: [1] 12.4% | [2] 12.2% | [3] 11.4% | [4] -10.9% | [5] -5.45% | [6] 15.9%

Cc1cc(C)cc([N+](=O)[O-])c1
inactive: [1] 8.5% | [2] -19% | [3] 1.3% | [4] 20.1% | [5] 4.65% | [6] -26.3%

O=c1ccc2cc(Br)ccc2o1
inactive: [1] 6.65% | [2] 16.7% | [3] 16.6% | [4] -16.4% | [5] 10.7% | [6] 4.35%

CSc1nc(NC2OCC(O)C(O)C2O)cc(=O)[nH]1 (stereo not given)
inactive: [1] 7.75% | [2] -0.95% | [3] 10.8% | [4] -2.25% | [5] -13.8% | [6] 1.3%

C/C(=N\N(c1ccccc1)c1ccccc1)c1c(O)cc(C)oc1=O
inactive: [1] -25.8% | [2] 8.2% | [3] 12.9% | [4] -27.4% | [5] 3.05% | [6] 14.8%

Cc1nnc(-c2cn(C3OC(CO)C(O)C3O)c3ncnc(N)c23)nc1C (stereo not given)
inactive: [1] 6.2% | [2] 15.9% | [3] 1% | [4] 0% | [5] -4.1% | [6] 8.9%

COC(=NC(C)C)NC(C)C
inactive: [1] 6.3% | [2] -17.2% | [3] 5.65% | [4] 14.2% | [5] 5.4% | [6] 14.4%

COc1ccc(F)cc1N
inactive: [1] 2% | [2] -17.8% | [3] 5.15% | [4] -7.35% | [5] 11.8% | [6] -18.7%

CCN(CC)c1nc(NNS(=O)(=O)c2ccccc2)nc(N(CC)CC)n1
inactive: [1] -3.6% | [2] -5.2% | [3] 4.3% | [4] -13.1% | [5] -4.3% | [6] 11%
